Assay [1] has as its target Progesterone receptor (Homo sapiens) (UniProt P06401). Put plainly: qHTS assay to identify small molecule agonists of the progesterone receptor (PR) signaling pathway (AID 1346784; calls by dose curve; also: nearly all actives have a fitted effect of over 30% in size). Put shortly:
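Fluorescence from LiveBLAzer B/G FRET substrate cleavage (2 hr, RT) reported PR activation in PR-UAS-bla HEK 293T cells treated 16 hr at 37C/5% CO2 with compounds; medium contained 2% charcoal-stripped FBS.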
In general terms: qHTS replaces the single test concentration by a dilution series.

For assay [2] the target is unchanged. Put plainly: qHTS assay to identify small molecule antagonists of the progesterone receptor (PR) signaling pathway (AID 1346795; active = well fitted inhibition curve with a large enough effect in the signal ratio in the repeat runs, not every such curve was filed as active; the % refers to the signal ratio; also: potency is read from the fitted curve at half-maximal effect). The gist of the method: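 Fluorescence intensity measured 2 hr after adding beta-lactamase FRET substrate to PR-UAS-bla HEK293T cells that had been co-treated 16 hr with compound and 1 nM R5020 (final concentration) in 2% charcoal-stripped FBS.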

Assay [3] in a line: qHTS assay to identify small molecule antagonists of the progesterone receptor (PR) signaling pathway - cell viability counter screen (AID 1346798). Also: nearly all actives have a fitted effect of over 50% in size. Also: potency is read from the fitted curve at half-maximal effect. Put shortly: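 CellTiter-Glo luminescence; PR-UAS-bla HEK293T, 3,000 cells/well; compound + R5020, 16 hr, 37C/5% CO2; 30 min RT before read.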
Assay [4] can be described thus: qHTS assay to identify small molecule agonists of the progesterone receptor (PR) signaling pathway - cell viability counter screen (AID 1346799; calls by dose curve; also: nearly all actives have a fitted effect of over 45% in size). Put shortly: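 In parallel with the beta-lactamase readout, cytotoxicity toward PR-UAS-bla HEK293T cells was measured by CellTiter-Glo luminescence following 16 hr compound incubation in 2% charcoal-stripped FBS medium.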

The nature of assay [5]: qHTS assay to identify small molecule antagonists of the TGF-beta/Smad signaling pathway - cell viability counter screen (AID 1346824). Also: nearly all actives have a fitted effect of over 50% in size. The gist of the method:
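SBE-bla HEK 293T cells were plated overnight at 37 C, then given compounds in DMSO plus TGF-beta1 (added as 0.25 ng/mL solution) for 5 hr. After the bla read, CellTiter-Glo was added to the same wells and luminescence read after 30 min at room temperature.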

The nature of assay [6]: qHTS assay to identify small molecule agonists of the TGF-beta/Smad signaling pathway - cell viability counter screen (AID 1346829). Also: top concentration of the series differs between compounds; nearly all actives have a fitted effect of over 45% in size. Put shortly: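 CellTiter-Glo luminescence readout; SBE-bla HEK 293T cells, overnight plating, compound 5 hr at 37 C/5% CO2, then bla substrate 2 hr RT, then CellTiter-Glo 30 min RT.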
The nature of assay [7]: qHTS assay to identify small molecule agonists of the TGF-beta/Smad signaling pathway (AID 1346859; active = well fitted activation curve with a large enough effect in the signal ratio in the repeat runs, not every such curve was filed as active; the % refers to the signal ratio; also: series mostly up to about 77 µM). The gist of the method:
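After overnight seeding, SBE-bla HEK 293T cells are dosed with compounds in DMSO and kept 5 hr at 37 C, 5% CO2. LiveBLAzer-type FRET substrate is then applied for 2 hr at room temperature.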

Assay [8] addresses Thyrotropin-releasing hormone receptor (Homo sapiens) (UniProt P34981). Put plainly: qHTS assay to identify small molecule antagonists of the thyrotropin-releasing hormone receptor (TRHR) signaling pathway (AID 1346877; active = well fitted inhibition curve with a large enough effect in the repeat runs, not every such curve was filed as active; also: series mostly up to about 51 µM). Put shortly:
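HEK293/TRHR cells, 18 h, 37 °C; Ca2+ dye 2 h; cpd 5 min RT; TRH 1 nM final; fluorescence read 3 min, 1 s intervals; 15 concs, triplicate.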

Assay [9] shares this target. Put plainly: qHTS assay to identify small molecule agonists of the thyrotropin-releasing hormone receptor (TRHR) signaling pathway (AID 1346891; calls by dose curve;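 also: HEK293 cells expressing TRHR with calcium dye readout; series mostly up to about 58 µM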). Put shortly:
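Compounds were tested as agonists at 15 concentrations, in triplicate, on TRHR-Hek293 cells; calcium-sensitive dye fluorescence was recorded for 3 min following addition.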

A short description of assay [10]: Human pregnane X receptor (PXR) small molecule agonists, qHTS cell viability counter screen (AID 1346977). Also: nearly all actives have a fitted effect of over 50% in size. Put shortly:
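Viability counter screen: CellTiter-Fluor signal in PXR-Luc HepG2 cells, 24hr compound exposure, 37C, 5% CO2.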

Assay [11] in a line: Caspase-3/7 induction in CHO-K1 cells by small molecules, qHTS cell viability counter screen (AID 1346979). Also: nearly all actives have a fitted effect of over 35% in size. Also: potency is read from the fitted curve at half-maximal effect. The gist of the method: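 Viability readout by fluorescence (CellTiter-Fluor) on wild-type CHO-K1 cells exposed for 16hr at 37C and 5% CO2 to compounds delivered in DMSO; reagent incubated 1hr before reading.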
Assay [12] can be described thus: Caspase-3/7 induction in CHO-K1 cells by small molecules, qHTS assay (AID 1346980). Also: nearly all actives have a fitted effect of over 15% in size. The gist of the method: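 Wild-type cells were seeded at 1,500 per well and settled 5 hr at 37 C, 5% CO2, then exposed to DMSO-dissolved compounds for 17 hr. Caspase-Glo 3/7 reagent was added, and luminescence was read after 30min at room temperature.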
A short description of assay [13]: Caspase-3/7 induction in HepG2 cells by small molecules, qHTS cell viability counter screen (AID 1346981). Also: nearly all actives have a fitted effect of over 30% in size. Also: potency is read from the fitted curve at half-maximal effect. Put shortly:
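Fluorescence read-out of live-cell protease activity (CellTiter-Fluor) after 1 hr with reagent. This was measured in the same wells as the caspase-3/7 luminescence, on HepG2 cells exposed to DMSO-dissolved compounds for 16 hr at 37 C.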

Assay [14] can be described thus: Caspase-3/7 induction in HepG2 cells by small molecules, qHTS assay (AID 1346978). Also: nearly all actives have a fitted effect of over 15% in size. Put shortly:
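Wild-type HepG2 cells (2,000/well) were settled 5 h at 37 C, 5% CO2, then exposed to compounds in DMSO for 17 h. Caspase-3/7 activity was read by luminescence 30 min after adding Caspase-Glo 3/7 reagent at room temperature.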

In assay [15] the target is Nuclear receptor subfamily 1 group I member 2 (Homo sapiens) (UniProt O75469). Put plainly: Human pregnane X receptor (PXR) small molecule agonists, qHTS assay (AID 1346982). Also: nearly all actives have a fitted effect of over 35% in size. Also: potency is read from the fitted curve at half-maximal effect. Put shortly:
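HepG2 PXR-Luc reporter line, 5% charcoal-stripped FBS; 5 hr pre-incubation, compound (DMSO) 24 hr at 37 C/5% CO2; ONE-Glo 30 min RT; luminescence read-out.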

Assay [16] addresses Cytochrome P450 2C19 (Homo sapiens) (UniProt P33261). Put plainly: Cytochrome P450 Family 2 Subfamily C Member 19 (CYP2C19) small molecule antagonists: luciferase reporter qHTS assay (AID 1671197). Also: nearly all actives have a fitted effect of over 65% in size. Also: potency is read from the fitted curve at half-maximal effect. Put shortly:
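Enzyme-substrate mix with proluciferin substrate (P450-Glo CYP2C19 system) preincubated with compounds 10 min at room temperature; NADPH regeneration solution added, 37C for 1 h; detection reagent stops reaction, luminescence read after 20 min. Ketoconazole positive control.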
In general terms: Reporter assays use an easily measured gene product as a stand-in for the process of interest.

Assay [17] deals with Cytochrome P450 2C9 (Homo sapiens) (UniProt P11712). Put plainly: Cytochrome P450 Family 2 Subfamily C Member 9 (CYP2C9) small molecule antagonists: luciferase reporter qHTS assay (AID 1671198). Also: nearly all actives have a fitted effect of over 50% in size. Also: potency is read from the fitted curve at half-maximal effect. Put shortly:
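CYP2C9 activity was measured with a P450-Glo proluciferin substrate. Enzyme–substrate mix was held with compound for 10 min at room temperature, then NADPH regeneration solution was added for 1 h at 37C. Luciferin product was read as luminescence.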

Assay [18] deals with Cytochrome P450 2D6 (Homo sapiens) (UniProt P10635). Put plainly: Cytochrome P450 Family 2 Subfamily D Member 6 (CYP2D6) small molecule antagonists: luciferase reporter qHTS assay (AID 1671196). The gist of the method: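 Luminogenic proluciferin substrate, CYP2D6 enzyme; 10 min RT preincubation with compound, NADPH regeneration system added, 1 h RT. Stop/detection reagent, 20 min RT, luminescence read (RLU). Signal proportional to CYP activity.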

Values joined by “and” are separate entries in the source; they are usually repeats but may differ in a detail not shown here. Identical values can stand only once. Records with an inconclusive call do not appear. Active and inactive are the calls of the source. Unless noted, calls follow the shape of the dose curve; as a rule, active = well fitted curve in the direction sought with a large enough effect in the repeat runs; inconclusive = weak or mixed curves; inactive = no such curve, though single readings can be large; an effect the other way counts as inactive or inconclusive.

Chain of Nuclear receptor subfamily 1 group I member 2 (Homo sapiens) (O75469 whole entry, looked up): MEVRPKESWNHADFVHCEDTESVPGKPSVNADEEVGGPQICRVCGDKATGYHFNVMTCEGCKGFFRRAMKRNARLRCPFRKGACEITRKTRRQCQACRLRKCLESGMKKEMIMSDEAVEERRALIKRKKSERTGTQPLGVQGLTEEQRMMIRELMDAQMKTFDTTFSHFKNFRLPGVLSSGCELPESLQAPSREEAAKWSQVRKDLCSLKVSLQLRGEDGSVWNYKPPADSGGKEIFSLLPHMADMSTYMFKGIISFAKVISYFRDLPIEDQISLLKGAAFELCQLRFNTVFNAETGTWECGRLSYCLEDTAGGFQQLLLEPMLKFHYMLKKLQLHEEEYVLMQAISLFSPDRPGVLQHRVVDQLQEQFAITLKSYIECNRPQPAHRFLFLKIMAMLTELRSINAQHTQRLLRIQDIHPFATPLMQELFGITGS
Chain of Thyrotropin-releasing hormone receptor (Homo sapiens) (P34981 whole entry, looked up): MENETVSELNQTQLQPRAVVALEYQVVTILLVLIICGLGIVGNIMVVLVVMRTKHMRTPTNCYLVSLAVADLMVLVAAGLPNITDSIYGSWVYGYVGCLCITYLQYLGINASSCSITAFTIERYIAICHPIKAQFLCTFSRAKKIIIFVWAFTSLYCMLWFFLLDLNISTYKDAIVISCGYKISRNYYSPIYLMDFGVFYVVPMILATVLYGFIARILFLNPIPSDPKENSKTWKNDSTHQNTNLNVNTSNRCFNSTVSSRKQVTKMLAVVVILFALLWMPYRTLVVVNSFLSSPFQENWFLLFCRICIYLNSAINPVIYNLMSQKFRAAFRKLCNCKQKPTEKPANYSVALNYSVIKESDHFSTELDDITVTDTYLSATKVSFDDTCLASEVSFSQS
Chain of Cytochrome P450 2C9 (Homo sapiens) (P11712 whole entry, looked up): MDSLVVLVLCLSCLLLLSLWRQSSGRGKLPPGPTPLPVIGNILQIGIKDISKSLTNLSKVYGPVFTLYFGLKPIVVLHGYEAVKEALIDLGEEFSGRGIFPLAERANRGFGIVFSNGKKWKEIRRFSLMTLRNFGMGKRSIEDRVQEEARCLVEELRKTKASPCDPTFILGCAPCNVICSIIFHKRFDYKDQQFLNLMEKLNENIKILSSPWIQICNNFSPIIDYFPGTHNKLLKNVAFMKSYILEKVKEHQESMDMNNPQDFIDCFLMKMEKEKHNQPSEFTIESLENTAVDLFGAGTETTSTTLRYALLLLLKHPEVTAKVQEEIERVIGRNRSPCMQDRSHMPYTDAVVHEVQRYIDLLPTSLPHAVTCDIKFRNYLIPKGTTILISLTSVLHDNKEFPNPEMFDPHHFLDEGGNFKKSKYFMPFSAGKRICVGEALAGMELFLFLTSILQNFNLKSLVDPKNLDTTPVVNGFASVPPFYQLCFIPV
Chain of Cytochrome P450 2D6 (Homo sapiens) (P10635 whole entry, looked up): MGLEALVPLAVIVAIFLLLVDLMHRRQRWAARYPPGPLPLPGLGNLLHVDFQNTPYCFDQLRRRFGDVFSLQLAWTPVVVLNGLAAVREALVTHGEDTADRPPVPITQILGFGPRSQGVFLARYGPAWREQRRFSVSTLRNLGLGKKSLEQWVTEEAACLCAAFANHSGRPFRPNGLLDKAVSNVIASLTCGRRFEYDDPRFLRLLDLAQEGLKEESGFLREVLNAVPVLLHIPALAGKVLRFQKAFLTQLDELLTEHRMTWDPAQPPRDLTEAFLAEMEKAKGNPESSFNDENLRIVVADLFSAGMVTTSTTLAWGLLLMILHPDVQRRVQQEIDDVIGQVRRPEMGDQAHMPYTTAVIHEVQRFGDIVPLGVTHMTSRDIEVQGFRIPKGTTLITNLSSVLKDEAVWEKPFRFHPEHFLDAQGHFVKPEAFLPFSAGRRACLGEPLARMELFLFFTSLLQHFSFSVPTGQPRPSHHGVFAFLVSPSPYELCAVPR
Chain of Cytochrome P450 2C19 (Homo sapiens) (P33261 whole entry, looked up): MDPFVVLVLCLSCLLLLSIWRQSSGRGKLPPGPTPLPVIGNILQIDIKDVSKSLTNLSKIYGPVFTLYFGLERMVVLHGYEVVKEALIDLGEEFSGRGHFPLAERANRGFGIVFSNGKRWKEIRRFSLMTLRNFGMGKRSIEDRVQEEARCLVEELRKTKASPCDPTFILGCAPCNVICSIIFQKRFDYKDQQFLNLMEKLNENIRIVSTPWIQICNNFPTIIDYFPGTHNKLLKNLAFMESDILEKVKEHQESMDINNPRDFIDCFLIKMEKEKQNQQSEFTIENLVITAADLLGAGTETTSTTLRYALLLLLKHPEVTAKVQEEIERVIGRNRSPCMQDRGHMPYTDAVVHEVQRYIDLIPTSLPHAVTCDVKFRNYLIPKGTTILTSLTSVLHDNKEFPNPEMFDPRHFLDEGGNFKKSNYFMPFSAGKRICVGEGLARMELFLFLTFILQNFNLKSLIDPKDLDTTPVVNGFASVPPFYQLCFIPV
Chain of Progesterone receptor (Homo sapiens) (P06401 whole entry, looked up): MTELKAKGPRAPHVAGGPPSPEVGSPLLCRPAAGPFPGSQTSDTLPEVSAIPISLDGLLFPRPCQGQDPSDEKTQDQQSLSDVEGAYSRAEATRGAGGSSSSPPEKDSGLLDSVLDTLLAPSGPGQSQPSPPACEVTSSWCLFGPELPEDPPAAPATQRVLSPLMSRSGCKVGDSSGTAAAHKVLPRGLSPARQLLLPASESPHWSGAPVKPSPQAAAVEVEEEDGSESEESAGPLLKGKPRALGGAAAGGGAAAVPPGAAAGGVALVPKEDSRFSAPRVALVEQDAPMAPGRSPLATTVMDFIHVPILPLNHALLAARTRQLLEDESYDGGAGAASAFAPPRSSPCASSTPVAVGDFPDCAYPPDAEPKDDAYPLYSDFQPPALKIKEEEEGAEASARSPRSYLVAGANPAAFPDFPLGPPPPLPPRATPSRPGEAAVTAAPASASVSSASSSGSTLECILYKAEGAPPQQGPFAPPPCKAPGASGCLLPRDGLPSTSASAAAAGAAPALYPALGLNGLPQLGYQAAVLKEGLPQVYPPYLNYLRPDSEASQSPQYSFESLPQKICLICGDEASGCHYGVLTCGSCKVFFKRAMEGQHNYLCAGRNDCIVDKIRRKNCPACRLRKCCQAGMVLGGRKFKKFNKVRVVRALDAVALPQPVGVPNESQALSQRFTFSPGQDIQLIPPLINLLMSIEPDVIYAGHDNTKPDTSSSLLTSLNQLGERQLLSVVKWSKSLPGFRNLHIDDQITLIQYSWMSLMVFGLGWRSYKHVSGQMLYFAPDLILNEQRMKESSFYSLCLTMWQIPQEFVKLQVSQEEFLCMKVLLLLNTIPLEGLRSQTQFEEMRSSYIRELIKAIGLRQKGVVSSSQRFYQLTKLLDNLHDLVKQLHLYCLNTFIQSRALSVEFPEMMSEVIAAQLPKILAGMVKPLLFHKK

Turning to `CC/C(=C(/CC)c1ccc(O)cc1)c1ccc(O)cc1`, the Potency result in [1], in [4], in assay [5], in assay [6], in [8] and in [9] was “inactive” each time. The Potency entry in assay [10], in [12] and in assay [13] was “inactive” in each case. Further, the Potency in [2] was 12.2 µM (active); in assay [3], 60.6 µM (active); in [11], 60.6 µM (active) and 61.1 µM (active) and 26.6 µM (active). Moreover, in [7], the compound was classed as inactive.

Consider `Nc1ccc2c(c1)C(=O)c1ccccc1C2=O`, for which the Potency result in assay [1], in [2], in [3], in assay [4], in [5] and in assay [6] was “inactive” in each case. For the same compound, the Potency result in [8], in assay [9], in assay [14] and in assay [12] was “inactive” in each case. Moreover, the outcome in assay [7] was inactive. The Potency in assay [11] is 53.5 µM (active) and 54.5 µM (active); in assay [13], 30.1 µM (active); in assay [15], 190 nM (active) and 486 nM (active); in assay [16], 8.78 µM (active) and 35.6 µM (active); in assay [17], 19.6 µM (active) and 22.4 µM (active).

Turning to `CCCCCCC(C)O` (configuration not stated), the Potency entry in assay [1], in assay [2], in assay [3], in assay [4], in assay [5] and in assay [6] was “inactive” each time. The Potency entry in assay [9], in [10], in [14], in [11], in assay [13] and in assay [15] was “inactive” in each case. Besides, the Potency entry in assay [18], in [16] and in assay [17] was “inactive” throughout. The compound was called inactive in [7].

As for `CC(=O)Nc1ccc2c(c1)Cc1cc(NC(C)=O)ccc1-2`, the Potency entry in assay [1], in assay [2], in [3], in assay [4], in [5] and in assay [6] was “inactive” each time. In addition, the Potency result in [9], in assay [10], in assay [11], in assay [12], in assay [13] and in assay [18] was “inactive” throughout. For the same compound, the Potency result in [16] and in [17] was “inactive” each time. Also, the outcome in assay [7] was inactive.

With `CCCCCC=O`, the Potency entry in assay [1], in assay [2], in assay [3], in [4], in assay [5] and in assay [6] was “inactive” in each case. The Potency result in assay [9], in [10], in assay [14], in [11], in assay [12] and in assay [13] was “inactive” throughout. Besides, the Potency result in [15], in assay [18], in assay [16] and in [17] was “inactive” in each case. For the same compound, the result in assay [7] was inactive.

Regarding `COc1ccc(C(=O)c2ccccc2O)c(O)c1`, the Potency entry in assay [1], in assay [3], in assay [4], in [5], in [6] and in [9] was “inactive” in each case. In addition, the Potency result in assay [10], in assay [14], in [11], in assay [12] and in assay [13] was “inactive” throughout. In addition, the Potency in assay [2] is 27.2 µM (active) and 23.7 µM (active). For the same compound, the compound was called inactive in [7].

Turning to `COCCOCCOCCO`, the Potency entry in assay [1], in assay [3], in assay [4], in assay [5], in assay [6] and in assay [8] was “inactive” each time. The Potency result in assay [9], in assay [10], in [14], in assay [11], in assay [12] and in [13] was “inactive” throughout. Moreover, the Potency entry in assay [15], in assay [18], in assay [16] and in assay [17] was “inactive” throughout. For the same compound, in [7], the result was inactive.

For the origin of these results see PubChem BioAssay (Tox21).
